In all, about 350,000 compounds went through this assay and about 5,500 (1.6%) were called active.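 The calls were made as follows: active = significant combined selectivity score with lowered wild-type GFP, culture density cut under 30%, mutant RFP and density less affected; inactive = any of these conditions unmet.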 The full list was thinned out, with actives kept by preference.
Assay: GFP drop in mixed WT/humanized-ribosome E. coli culture – GFP/RFP fluorescence, OD600, single point, bacterial rRNA inhibitor project, primary screen (AID 720706)
Conditions: E. coli WT GFP vs humanized-ribosome RFP mutants, 24 h; GFP signal change (wild-type ribosome): stronger effect = lower value, DMSO median 0, no signal -100; OD600 change: measured here: OD600 growth, DMSO median 0, no signal -100; RFP signal change: measured here: RFP humanized mutant strains, DMSO median 0, no signal -100, concentration not given here

Compound	GFP signal change (wild-type ribosome)	OD600 change [%]	RFP signal change [%]
Cc1ccc(S(=O)(=O)N(C)CC(=O)OCC(=O)N2CC(=O)Nc3ccccc32)cc1	2.71% (inactive)	-0.97	0.17
CCOc1ccc(/C(O)=C2\C(=O)C(=O)N(c3ccc(OC)cc3)C2c2ccccc2[N+](=O)[O-])cc1 (stereo not given)	-20.6% (active)	6.17	5.06
O=C(c1ccccc1F)N1CC(=O)N2[C@H](CO)[C@@H](c3ccc(-c4cccnc4)cc3)[C@H]2C1	4.23% (inactive)	20.3	2.58
CCOc1cc(C=NNC(=O)CCCC(=O)NN=Cc2ccc(O)c(OCC)c2)ccc1O	4.33% (inactive)	-0.6	2.51
COc1cnc(-c2ccccn2)nc1Oc1ccc(C(C)(C)C)cc1	-55.5% (inactive)	-80	-19.6
CN(Cc1ccccc1)C(=O)C1CCCN(c2ncnc3c2nc2n3CCCCC2)C1 (stereo not given)	-30.8% (active)	-19.4	-2.82
Cc1ccc(OCCCC(=O)NC(C)c2ccccc2)c(C)c1 (stereo not given)	-20.1% (active)	-9.71	4.93
CN1C(=O)c2cc(NC(=O)NC3CCCC3)ccc2OC[C@@H]2O[C@@H](CC(=O)O)CC[C@H]21	3.92% (inactive)	5.14	-1.81
COc1ccc(SSc2ccc(OC)cc2C(=O)O)c(C(=O)O)c1	11.9% (inactive)	11.8	-2.19
O=C1N[C@H](Cc2ccccc2)COCc2cn(nn2)CC[C@@H]1Cc1ccc(-c2ccccc2)cc1	-0.275% (inactive)	6.34	-4.54
O=C(NC1CCCCC1)N1CC2(C1)[C@H](c1ccccc1)[C@@H](CO)N2S(=O)(=O)Cc1ccccc1	-0.158% (inactive)	-18.2	1.15
COc1ccccc1S(=O)(=O)N[C@@H]1C=C[C@H](CC(=O)N2CCN(C)CC2)O[C@@H]1CO	3.92% (inactive)	11.8	-3.5
CNC(=O)c1cccc2nc3ccccc3nc12	-23.6% (active)	-17.7	-6.61
C[C@@H]1CN([C@@H](C)CO)C(=O)c2cccc(NC(=O)Nc3ccc(F)cc3)c2O[C@H]1CN(C)Cc1ccc(-c2ccccc2)cc1	-7.51% (inactive)	-2.98	-0.352
COc1ccccc1NS(=O)(=O)c1ccc(C(=O)N2CCN(c3ccccc3O)CC2)cc1	-1.32% (inactive)	-2.56	-0.007
CC(=O)C(CC(=O)N1CCCC1)C(=O)Nc1ccc(Cl)cc1 (stereo not given)	1.69% (inactive)	9.42	0.378
CCN(CC)CCN(C(=O)c1cc(Cl)sc1Cl)c1nc2cc3c(cc2s1)OCO3	4.27% (inactive)	-1.1	-0.673
COc1ccc2c3c(n(C)c2c1)[C@H](CO)N(Cc1ccccc1)CC31CCN(C)CC1	0.784% (inactive)	7.81	2.48
CCCNC(=O)N1CC2(C1)CN(Cc1cccc(F)c1)[C@@H](CO)c1[nH]c3cc(OC)ccc3c12	0.104% (inactive)	3.77	0.338

Compound	GFP signal change (wild-type ribosome)	OD600 change [%]	RFP signal change [%]
COc1cccc(-c2noc(C3CCCN(C(=O)c4ccc(F)cc4)C3)n2)c1 (stereo not given)	-16% (inactive)	-14.3	1.71
CCC(=O)Nc1ccc2c(c1)nc(CCN1CCN(c3ccccn3)CC1)n2C	4.56% (inactive)	7.29	1.64
CCCN(C)C[C@@H]1Oc2ncc(-c3ccccc3F)cc2C(=O)N([C@@H](C)CO)C[C@@H]1C	9.44% (inactive)	19.7	-1.32
S=C(c1ccc(-c2ccccc2)o1)N1CCCCC1	-28.2% (active)	-14.7	-0.16
O=C(C[C@H]1CC[C@@H]2[C@H](COC[C@H](O)CN2S(=O)(=O)c2ccccc2)O1)N1CCOCC1	6.11% (inactive)	11.2	-4.33
Cc1ccc(C(=O)C[n+]2cc(-c3ccccc3)n3c2CCCCC3)cc1	-44.5% (inactive)	-43.4	50.7
C[C@@H]1CN([C@@H](C)CO)C(=O)c2cccc(NC(=O)c3cnccn3)c2O[C@H]1CN(C)S(=O)(=O)c1cccs1	4.71% (inactive)	6.99	-1.1
COC(=O)C[C@@H]1CC[C@H]2[C@@H](COC[C@H](O)CN2C(=O)Nc2ccccc2OC)O1	-0.973% (inactive)	5.6	2.71
O=C(CSc1nnnn1-c1ccc(O)cc1)c1ccc(F)cc1	-23.8% (inactive)	-18.1	-2.43
Nc1ccccc1Sc1cc(Cl)nnc1Cl	2.47% (inactive)	3.13	-2.25
CS(=O)(=O)N(CC(=O)N/N=C/c1ccccn1)c1ccc(Oc2ccccc2)cc1	-25.9% (active)	-12.1	-0.663
CN(C)C(=O)C[C@H]1C[C@@H]2c3cc(NC(=O)CC4CC4)ccc3O[C@@H]2[C@@H](CO)O1	1.34% (inactive)	0.566	1.23
O=C(COC(=O)Cc1c[nH]c2ccccc12)NCCc1ccccc1	1.61% (inactive)	-7.07	1.57
Cc1ccc(-c2cnc3c(c2)C(=O)N([C@H](C)CO)C[C@H](C)[C@@H](CN(C)S(C)(=O)=O)O3)cc1	2.09% (inactive)	1.04	1.43
CC(C)C#Cc1ccc([C@H]2[C@@H](CO)N3CCCCN(C(=O)Nc4ccccc4)C[C@H]23)cc1	-26% (inactive)	-29.6	1.8
Fc1cccc2ncnc(OCc3ccccc3)c12	-30.9% (active)	-18	-2.44
CN(C)CCn1c(=S)[nH]c2ccc(Cl)cc2c1=O	5.19% (inactive)	0.375	2.03
CCOc1ccc(NS(=O)(=O)c2ccc(C)c(C(N)=O)c2)cc1	2.05% (inactive)	7.61	0.34

Source: PubChem BioAssay AID720706 (Broad Institute, 2013)
